# Source: paper PMC4552634, “A New Set of Chemical Starting Points with Plasmodium falciparum Transmission-Blocking Potential for Antimalarial Drug Discovery” (PLoS ONE, 2015)
# Out of some 13,000 compounds screened, about 3,200 (25%) showed an effect of 50% or more. This is one part of the list.
# Tested on: P. falciparum stage V gametocytes
# Design: BacTiter-Glo ATP luminescence viability of purified stage V gametocytes in 384-well plates, per cent inhibition versus DMSO
# Conditions: 48 h, 5 µM; inhibitor
row,SMILES,% Inhibition
1,C[C@@H](CNc1ccnc(Nc2ccc3[nH]c(=O)[nH]c3c2)n1)c1ccccc1 [TCMDC-136803],-37.25%
2,CC1(CCCCN2CCC(c3c[nH]c4cnccc34)CC2)C(=O)Nc2cccc(Cl)c21 (stereo not drawn) [TCMDC-141177],63.64%
3,NC(=O)C1CCN(Cc2ccc(-c3cccc(-c4nc5ccc(F)cc5[nH]4)c3)cc2)CC1 [TCMDC-132689],-35.18%
4,Nc1ncc(Cc2cc(Cl)c(N)c3ncccc23)c(N)n1 [TCMDC-137889],44.6%
5,CN(C)CCOc1ccc(/C(=C(/CCCn2ccnc2)c2ccccc2)c2ccc(O)cc2)cc1 [TCMDC-138900],-20.55%
6,CN(C)CCCNCc1ccc(-c2ccc(CNCCc3ccccc3)cc2)cc1 [TCMDC-141456],100.3%
7,CCOC(=O)C1=C(C)N=c2sc(=Cc3ccccc3O)c(=O)n2C1c1ccc(OC)c2ccccc12 (stereo not drawn) [TCMDC-124109],14.77%
8,COc1cccc(C(=O)Nc2ccc(S(=O)(=O)c3cc4c(cc3OC)CCN(C)CC4)cc2)c1 [TCMDC-133790],79.19%
9,O=C1C2C(c3ccc(Cl)c(Cl)c3)N3CC(OCc4ccccc4)CC3(C(=O)O)C2C(=O)N1c1ccc(Br)cc1 (stereo not drawn) [TCMDC-139263],16.51%
10,CNC(=O)Cc1ccc(C(=O)Nc2cccc(-c3cccc(-c4nc5ccc(C(F)(F)F)cc5[nH]4)c3)c2)cc1 [TCMDC-137074],50.29%
11,CC(C)c1ccc(Nc2nc(NCCc3cnc[nH]3)nc(NCc3ccccc3)n2)cc1 [TCMDC-139741],-6.505%
12,Cc1ccccc1OCC(O)CNC1CCC(NCC(O)COc2ccccc2C)CC1 (stereo not drawn) [TCMDC-125142],150%
13,CCC(C)CN1CCC(N(C)c2cc(NC(=O)c3cccc(C)c3)ccn2)CC1 (stereo not drawn) [TCMDC-134950],-9.268%
14,Cn1cc(CCNc2ccnc(NCCc3coc4ccccc34)n2)c2ccccc21 [TCMDC-135121],46.44%
15,CC1(C)N=C(N)N=C(N)N1OCCCOc1cccc(Cl)c1 [TCMDC-131762],16.24%
16,COCCNCc1cccc(-c2cccc(CNC3CCN(Cc4ccccc4)CC3)c2)c1 [TCMDC-140481],99.88%
17,N#Cc1ccc2c(c1)CCN(CCC1CCC(NC(=O)Nc3ccncc3)CC1)C2 (stereo not drawn) [TCMDC-139300],-15.77%
18,COC(=O)[C@@H](NC(=O)[C@H](Cc1ccc(OC)c(OC)c1)Nc1ccc(C#N)c2ccccc12)c1ccc(O)cc1 [TCMDC-136637],53.18%
19,O=C(Cc1cnc[nH]1)Nc1cccc(-c2cccc(-c3nc4ccccc4[nH]3)c2)c1 [TCMDC-136940],-12.56%
20,Cc1nnc(NC(=O)c2cn(-c3ccccc3)nc2-c2ccccc2C)o1 [TCMDC-125040],22.18%
21,CC1(C)CCC(C)(C)c2c1ccc(C1CCN(CCCCNC(=O)c3ccc(-c4ccc(Cl)cc4)cc3)CC1)c2O [TCMDC-135483],86.31%
22,CN=C(N)c1ccc(NC(=O)C=Cc2ccc(C(=O)Nc3ccc(C(N)=NC)cc3)cc2)cc1 [TCMDC-137193],77.71%
23,CN(C)CCN(C)Cc1ccc(-c2ccc(NS(=O)(=O)c3cccc4cccnc34)cc2)cc1 [TCMDC-136474],21.58%
24,COc1ccccc1C1CCN(CCN2CCC(NC(=O)c3ccc(-c4ccc(C#N)cc4)cc3)CC2)CC1 [TCMDC-138880],-25.62%
25,Cc1cc(N(C)C)nc(Nc2ccc(NC(=O)c3c(F)cccc3Cl)cc2)n1 [TCMDC-124976],3.565%
26,Cc1ccc(NC(=O)Nc2cccc(Cl)c2)cc1-c1ccc(C(=O)Nc2ccncc2)cc1 [TCMDC-133699],10.77%

row,SMILES,% Inhibition
1,CC(C)NCc1ccc(-c2ccc(-c3nc4cc(C(F)(F)F)ccc4[nH]3)s2)cc1.O=C(O)C(F)(F)F [TCMDC-132745],-79.18%
2,COc1ccc(Nc2nc(NCc3ccco3)c3ccccc3n2)cc1.Cl [TCMDC-124562],32.58%
3,COc1ccc(C(=O)C2CC2CN(C)CCC(O)c2ccc(Cl)c(Cl)c2)cc1 (stereo not drawn) [TCMDC-136792],-25.71%
4,Cc1cc(N)c2cc(NC(=O)c3ccc4ccccc4c3)ccc2n1 [TCMDC-139362],110.4%
5,CCc1ccc(C2CCN(CCCCNC(=O)c3ccc(NC(=O)c4ccc(Cl)cc4)cc3)CC2)c(OCCO)c1 [TCMDC-138703],131.2%
6,CC(=O)N/N=C/[C@H](CCc1ccccc1)NC(=O)[C@H](CC(C)C)NC(=O)c1ccc(OCCN2CCOCC2)cc1 [TCMDC-135916],2.96%
7,Cc1cc(CNC(=O)[C@H](CC2CCCCC2)Nc2ccc(C#N)c3ccccc23)c(C(F)(F)F)o1 [TCMDC-136628],-91.12%
8,O=c1[nH]c(NCCCCCN2CCC(c3c[nH]c4ccccc34)CC2)ncc1Cc1ccc(Cl)c(Cl)c1 [TCMDC-139189],16.9%
9,CCN(CC)c1nc(Nc2cc(C)ccc2C)nc(Nc2ccccc2O)n1 [TCMDC-125766],-38.82%
10,Cc1ccc(NS(=O)(=O)c2ccc(-c3ccccc3)cc2)c(Cn2cnc(N3CCCNCC3)cc2=O)c1 [TCMDC-133150],3.416%
11,Nc1nccc2ccc(Oc3ccncc3)cc12 [TCMDC-136517],51.03%
12,COc1cc(NCC2(CNCc3cn(Cc4ccccc4)c4ccccc34)CCCCC2)nc2ccccc12.Cl [TCMDC-140539],107.8%
13,Cc1ccc(NC(=O)Cc2noc(CC3CCCN3C(=O)N[C@@H](C)c3ccccc3)n2)cc1 (stereo partly drawn) [TCMDC-134994],0.878%
14,Cc1cc2ccc(CNCCc3ccccc3Br)cc2nc1N [TCMDC-138094],34.17%
15,Cc1ccc(CN2CCN(Cc3cccc(NC(=O)c4cccs4)c3)CC2)cc1C [TCMDC-141888],86.1%
16,O=[N+]([O-])c1cccc(CNC2CCN(Cc3ccc(Cl)c(Cl)c3)CC2)c1 [TCMDC-141200],48.14%
17,CCn1ccc2c(N3CCCC3=O)cc(C(=O)N[C@@H](Cc3ccccc3)[C@H](O)CNC3CCCCC3)cc21 [TCMDC-135316],7.868%
18,Nc1cccc(CNCc2cccc(-c3cccc(-c4nc5ccc(F)cc5[nH]4)c3)c2)c1 [TCMDC-132941],-20.24%
19,S=C(NN=Cc1ccccn1)Nc1ccc2c(c1)OCCO2 [TCMDC-132009],95.93%
20,CCCCCc1cc(O)c2c(c1)OC(C)(C)C=C2C1=CCN(Cc2ccsc2)CC1 [TCMDC-131400],-46.98%
21,COc1nc(N)ncc1C(=O)NC1CN2CCC1CC2 (stereo not drawn) [TCMDC-131574],17.61%
22,CCOc1cc(C2C(C(=O)OC(C)C)=C(C)NC3=C2C(=O)CC(c2ccc(Cl)cc2)C3)ccc1OC(C)=O (stereo not drawn) [TCMDC-125628],-56.66%
23,CC(C)C[C@@H](NC(=O)OC(C)(C)C)C(=O)Nc1ccc(Cc2ccc(NC(=O)[C@@H](CC(C)C)NC(=O)OC(C)(C)C)cc2)cc1 [TCMDC-131869],-46.99%
24,OCC1CCN(Cc2ccc(-c3ccc(-c4nc5ccc(F)cc5[nH]4)s3)cc2)CC1 [TCMDC-133127],-4.488%
25,Cc1cc(Nc2c(C(N)=O)cnc3cc(-c4ccoc4)ccc23)ccc1N1CCN(C)CC1.Cl [TCMDC-135441],-28.97%
26,O=[N+]([O-])c1ccc(C=NNc2nc3ccccc3[nH]2)cc1 [TCMDC-124105],-75.71%

row,SMILES,% Inhibition
1,CCCCOc1ccccc1C(=O)NCc1csc(-c2ccccc2)n1 [TCMDC-124914],34.72%
2,O=C(COc1ccccc1Cc1ccccc1)Nc1cc(Cl)ccc1-n1cncn1 [TCMDC-125098],-48.08%
3,Cc1c(S(=O)(=O)Nc2ccc3nccc(N4CCN[C@H](C)C4)c3c2)sc2ccc(Cl)cc12 [TCMDC-139483],-5.538%
4,CCOC(=O)c1ccc(OCc2ccc(-c3ccccc3)cc2)cc1 [TCMDC-131397],4.826%
5,CC(NC(=O)NC1CCC(CCN2CCCc3ccccc32)CC1)c1cccc2ccccc12 (stereo not drawn) [TCMDC-136176],92.78%
6,c1ccc(OCCCCN2CCCCC2)cc1 [TCMDC-124256],16.85%
7,CN(C)CC(=O)Nc1ccc(-c2ccc3ccnc(N)c3c2)cc1 [TCMDC-133427],67.97%
8,CC(C)CC(C)NC(=O)C1Cc2c([nH]c3cc(Cl)ccc23)C2(CCN(CCc3ccccc3)CC2)N1 (stereo not drawn) [TCMDC-141298],48.04%
9,C=CCc1cccc(C)c1OCCCON1C(N)=NC(N)=NC1(C)C [TCMDC-131307],8.677%
10,COc1cc(N)c(Cl)cc1C(=O)NCC1CCN(c2nc(C)cc(C)n2)CC1 [TCMDC-124850],17.19%
11,CC(=O)Nc1ccc(C(=O)Nc2cccc(-c3cccc(-c4nc5ccc(C(F)(F)F)cc5[nH]4)c3)c2)cn1 [TCMDC-136828],75.79%
12,CCC(C)Oc1ccc2nc(N)nc(N)c2c1Cl (stereo not drawn) [TCMDC-137760],3.28%
13,COc1ccc2c(c1)Nc1ccc(Cl)cc1C2N (stereo not drawn) [TCMDC-141985],106.2%
14,COc1ccc(CNC2CCN(C)CC2)cc1-c1cccc(S(=O)(=O)NCc2ccccc2)c1 [TCMDC-132267],106.3%
15,Oc1ccccc1CNCc1ccc(-c2cnc(N3CCCC(c4ccccc4)C3)nc2)cc1 (stereo not drawn) [TCMDC-133768],-9.076%
16,CO/C(=C/C=C/c1cc2cc(Cl)c(Cl)cc2[nH]1)C(=O)NC1CC(C)(C)N(C)C(C)(C)C1 [TCMDC-139097],81.55%
17,CCNc1cc(C)nc(Nc2ccc(F)cc2)n1 [TCMDC-134008],39.4%
18,O=C1NC(=S)N/C1=C/C=C/c1ccc([N+](=O)[O-])o1 [TCMDC-125757],95.66%
19,O=C(/C=C/c1ccc(Cl)c(Cl)c1)NCCC1CCC(N2CCC(c3c[nH]c4ccccc34)CC2)CC1 (stereo not drawn) [TCMDC-139823],54.15%
20,Cc1ccccc1C1CCN(C2CCC(NC(=O)c3cc(-c4ccccc4)oc3C)CC2)CC1 (stereo not drawn) [TCMDC-134112],-36.13%
21,Cc1c(N)ccc2[nH]c(-c3ccc(N)cc3)nc12 [TCMDC-124242],91.56%
22,CN1CCC(NCc2ccc(-c3ccc(S(=O)(=O)NCc4ccccc4)c(F)c3)cc2)CC1 [TCMDC-132235],73.08%
23,O=S(=O)(NCCN1CCCC1)c1ccc(-c2cccc(CNCCc3cccs3)c2)cc1 [TCMDC-132374],64.21%
24,COc1ccc(NC(=O)/C=C/c2ccccc2Cl)cc1OCCN1CCC(c2nc3ccccc3[nH]2)CC1 [TCMDC-140921],-39.17%
25,COc1ccc2nc(C)cc(Nc3ccc(Oc4ccc5ccccc5c4Cl)c(Cl)c3)c2c1 [TCMDC-124244],45.95%
26,O=C(Nc1ccc(-c2ccc(-c3nc4cc(C(F)(F)F)ccc4[nH]3)s2)cc1)c1c[nH]cn1 [TCMDC-136933],1.444%
